# Laboratory results reported in the supplement of paper PMC8728848.
# Only a selection was taken, and the strongest signals are over-represented in it overall.
# Columns and labels:
# Assay in all cases: glycan array binding signal (z-score within array); higher = stronger binding
# Details in all cases: glycan notation: IUPAC condensed, linker removed
# [1] = target: Fuc(a1-2)Gal(b1-3)GalNAc(a1-3)[Fuc(a1-2)]Gal(b1-4)GlcNAc
# In short: (§1)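 Glycan array data came from 3228 arrays in the Consortium for Functional Glycomics database, and only arrays with an available protein sequence were kept. Glycan names were put into IUPAC-condensed notation, and columns mapping to the same glycan were averaged. The binding signal is a within-array Z-score, averaged across arrays of one protein sequence run at different concentrations or buffers and across linkers. A negative Z-score can be read as non-binding.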
# [2] = target: Fuc(a1-2)Gal(b1-4)Fuc(a1-3)]GlcNAc(b1-2)Man(a1-3)[Fuc(a1-2)Gal(b1-4)[Fuc(a1-3)]GlcNAc(b1-2)Man(a1-6)]Man(b1-4)GlcNAc(b1-4)GlcNAc
# In short: as §1
# [3] = target: Fuc(a1-2)Gal(b1-4)GlcNAc(b1-2)Man(a1-3)[Fuc(a1-2)Gal(b1-4)GlcNAc(b1-2)Man(a1-6)]Man(b1-4)GlcNAc(b1-4)[Fuc(a1-6)]GlcNAc
# In short: as §1
# [4] = target: Fuc(a1-2)Gal(b1-4)GlcNAc(b1-3)GalNAc
# In short: as §1
# [5] = target: Fuc(a1-2)Gal(b1-4)[Fuc(a1-3)]GlcNAc(b1-3)GalNAc
# In short: as §1
# [6] = target: Fuc(a1-2)[Gal(a1-3)]Gal(b1-3)GalNAc(b1-3)Gal(a1-4)Gal(b1-4)Glc
# In short: as §1
# [7] = target: Fuc(a1-2)[GalNAc(a1-3)]Gal
# In short: as §1
# [8] = target: Fuc(a1-2)[GalNAc(a1-3)]Gal(b1-4)[Fuc(a1-3)]GlcNAc(b1-3)GalNAc
# In short: as §1
# [9] = target: Fuc(a1-3)[Gal(b1-4)]GlcNAc(b1-2)Man(a1-3)[Fuc(a1-3)[Gal(b1-4)]GlcNAc(b1-2)Man(a1-6)]Man(b1-4)GlcNAc(b1-4)[Fuc(a1-6)]GlcNAc
# In short: as §1
# [10] = target: Gal(b1-2)Gal
# In short: as §1
# [11] = target: Gal(b1-3)GlcNAc
# In short: as §1
# [12] = target: Gal(b1-3)GlcNAc(b1-2)Man
# In short: as §1
# [13] = target: Gal(b1-3)GlcNAc(b1-2)Man(a1-3)[Gal(b1-3)GlcNAc(b1-2)Man(a1-6)]Man(b1-4)GlcNAc(b1-4)GlcNAc
# In short: as §1
# [14] = target: Gal(b1-3)GlcNAc(b1-3)Gal(b1-4)Glc
# In short: as §1
# [15] = target: Gal(b1-3)[Fuc(a1-4)]GlcNAc(b1-3)Gal(b1-3)[Fuc(a1-4)]GlcNAc
# In short: as §1
# [16] = target: Gal(b1-4)GlcNAc(b1-2)Man
# In short: as §1
# [17] = target: Gal(b1-4)GlcNAc(b1-2)Man(a1-3)[Gal(b1-4)GlcNAc(b1-2)Man(a1-6)]Man(b1-4)GlcNAc(b1-4)GlcNAc
# In short: as §1
# [18] = target: Gal(b1-4)GlcNAc(b1-2)[Gal(b1-4)GlcNAc(b1-6)]Man(a1-6)[GlcNAc(b1-4)][Gal(b1-4)GlcNAc(b1-2)Man(a1-3)]Man(b1-4)GlcNAc(b1-4)GlcNAc
# In short: as §1
# [19] = target: Gal(b1-4)GlcNAc(b1-3)Gal(b1-4)GlcNAc
# In short: as §1
# [20] = target: Gal(b1-4)GlcNAc(b1-3)Gal(b1-4)GlcNAc(b1-3)Gal(b1-4)GlcNAc(b1-2)Man(a1-3)[Gal(b1-4)GlcNAc(b1-3)Gal(b1-4)GlcNAc(b1-3)Gal(b1-4)GlcNAc(b1-2)Man(a1-6)]Man(b1-4)GlcNAc(b1-4)GlcNAc
# In short: as §1
# [21] = target: Gal(b1-4)GlcNAc(b1-3)Gal(b1-4)GlcNAc(b1-3)Gal(b1-4)GlcNAc(b1-3)Gal(b1-4)GlcNAc(b1-3)Gal(b1-4)GlcNAc(b1-2)Man(a1-3)[Gal(b1-4)GlcNAc(b1-3)Gal(b1-4)GlcNAc(b1-3)Gal(b1-4)GlcNAc(b1-3)Gal(b1-4)GlcNAc(b1-3)Gal(b1-4)GlcNAc(b1-2)Man(a1-6)]Man(b1-4)GlcNAc(b1-4)[Fuc(a1-6)]GlcNAc
# In short: as §1
# [22] = target: Gal3S(b1-3)GlcNAc
# In short: as §1
# [23] = target: Gal3S(b1-3)[Fuc(a1-4)]GlcNAc
# In short: as §1
# [24] = target: Gal6S(b1-4)GlcNAc6S
# In short: as §1
# [25] = target: GlcNAc(a1-4)Gal(b1-4)GlcNAc(b1-3)Gal(b1-4)[Fuc(a1-3)]GlcNAc(b1-3)Gal(b1-4)[Fuc(a1-3)]GlcNAc
# In short: as §1
# [26] = target: GlcNAc(b1-2)[GlcNAc(b1-4)]Man(a1-3)[GlcNAc(b1-2)Man(a1-6)]Man(b1-4)GlcNAc(b1-4)GlcNAc
# In short: as §1
# [27] = target: GlcNAc(b1-3)Gal(b1-4)GlcNAc(b1-3)[GlcNAc(b1-3)Gal(b1-4)GlcNAc(b1-3)]GalNAc
# In short: as §1
# [28] = target: Kdn(a2-3)Gal(b1-4)[Fuc(a1-3)]GlcNAc
# In short: as §1
# [29] = target: Neu5Ac(a2-3)Gal(b1-3)GlcNAc(b1-3)Gal(b1-3)GlcNAc
# In short: as §1
# [30] = target: Neu5Ac(a2-3)Gal(b1-3)[Neu5Ac(a2-6)]GlcNAc(b1-3)[Fuc(a1-3)[Gal(b1-4)]GlcNAc(b1-6)]Gal(b1-4)Glc
# In short: as §1
# [31] = target: Neu5Ac(a2-3)Gal(b1-4)GlcNAc(b1-2)Man(a1-3)[Neu5Ac(a2-6)Gal(b1-4)GlcNAc(b1-2)Man(a1-6)]Man(b1-4)GlcNAc(b1-4)GlcNAc
# In short: as §1
# [32] = target: Neu5Ac(a2-3)Gal(b1-4)GlcNAc(b1-3)Gal(b1-3)GlcNAc
# In short: as §1
# [33] = target: Neu5Ac(a2-3)Gal(b1-4)GlcNAc(b1-3)Gal(b1-4)GlcNAc(b1-3)Gal(b1-4)GlcNAc(b1-2)Man(a1-3)[Neu5Ac(a2-3)Gal(b1-4)GlcNAc(b1-3)Gal(b1-4)GlcNAc(b1-3)Gal(b1-4)GlcNAc(b1-2)Man(a1-6)]GalNAc
# In short: as §1
# [34] = target: Neu5Ac(a2-3)Gal(b1-4)GlcNAc(b1-3)Gal(b1-4)GlcNAc(b1-3)[Neu5Ac(a2-3)Gal(b1-4)GlcNAc(b1-3)Gal(b1-4)GlcNAc(b1-6)]GalNAc
# In short: as §1
# [35] = target: Neu5Ac(a2-3)Gal(b1-4)GlcNAc(b1-3)[Neu5Ac(a2-3)Gal(b1-4)GlcNAc(b1-6)]GalNAc
# In short: as §1
# [36] = target: Neu5Ac(a2-3)Gal(b1-4)[Fuc(a1-3)]GlcNAc(b1-3)GalNAc
# In short: as §1
# [37] = target: Neu5Ac(a2-6)Gal(b1-4)GlcNAc(b1-2)Man(a1-3)[GlcNAc(b1-4)][Neu5Ac(a2-6)Gal(b1-4)GlcNAc(b1-2)Man(a1-6)]Man(b1-4)GlcNAc(b1-4)GlcNAc
# In short: as §1
# [38] = target: Neu5Ac(a2-6)Gal(b1-4)GlcNAc(b1-2)Man(a1-3)[Man(a1-6)]Man(b1-4)GlcNAc(b1-4)GlcNAc
# In short: as §1
# [39] = target: Neu5Ac(a2-6)Gal(b1-4)GlcNAc(b1-2)Man(a1-6)Man(b1-4)GlcNAc(b1-4)GlcNAc
# In short: as §1
# [40] = target: Neu5Ac(a2-6)Gal(b1-4)GlcNAc(b1-3)Gal(b1-4)GlcNAc(b1-3)Gal(b1-4)GlcNAc(b1-2)Man(a1-3)[Neu5Ac(a2-6)Gal(b1-4)GlcNAc(b1-3)Gal(b1-4)GlcNAc(b1-3)Gal(b1-4)GlcNAc(b1-2)Man(a1-6)]GalNAc
# In short: as §1
binder,measurement,setting,value
Epa20 (Candida glabrata) (protein) MGSSHHHHHHSSGLVPRGSHMASSNIPNNYPLGCSNKYSGHLPGLKMELYSYNYVNPRHPDPQNPGKLDQLYDPNLLGTYECFDSSYKDINYPRVGYKSKTLIGRSDGVSGILNFNFVPPWGCMPQKGQLPPAYNFKSNITLSNFTMILFGYFKPKISGNHIFSLHGDDLIYLNFGAGNAFDCCRQESSADNFGNYQAFSLWGINWEKKTLTVYLDMNTYYPIRIFYNNRDYQAIFNFSFKTEFDSSPVIDFQDYFFFLRDIDGGCPGEV,glycan array binding signal (z-score),[1],-0.278
same,glycan array binding signal (z-score),[2],3.16
same,glycan array binding signal (z-score),[3],-0.005
same,glycan array binding signal (z-score),[4],-0.072
same,glycan array binding signal (z-score),[5],4.96
same,glycan array binding signal (z-score),[6],-0.067
same,glycan array binding signal (z-score),[7],-0.452
same,glycan array binding signal (z-score),[8],3.14
same,glycan array binding signal (z-score),[9],0.822
same,glycan array binding signal (z-score),[10],-0.763
same,glycan array binding signal (z-score),[11],-0.446
same,glycan array binding signal (z-score),[12],0.049
same,glycan array binding signal (z-score),[13],0.704
same,glycan array binding signal (z-score),[14],-0.669
same,glycan array binding signal (z-score),[15],-0.28
same,glycan array binding signal (z-score),[16],-0.114
same,glycan array binding signal (z-score),[17],-0.534
same,glycan array binding signal (z-score),[18],-0.48
same,glycan array binding signal (z-score),[19],-0.384
same,glycan array binding signal (z-score),[20],3.18
same,glycan array binding signal (z-score),[21],6.07
same,glycan array binding signal (z-score),[22],-0.241
same,glycan array binding signal (z-score),[23],0.569
same,glycan array binding signal (z-score),[24],0.939
same,glycan array binding signal (z-score),[25],0.435
same,glycan array binding signal (z-score),[26],-0.31
same,glycan array binding signal (z-score),[27],0.532
same,glycan array binding signal (z-score),[28],0.229
same,glycan array binding signal (z-score),[29],-0.76
same,glycan array binding signal (z-score),[30],2.49
same,glycan array binding signal (z-score),[31],-0.493
same,glycan array binding signal (z-score),[32],-0.463
same,glycan array binding signal (z-score),[33],2.75
same,glycan array binding signal (z-score),[34],4.06
same,glycan array binding signal (z-score),[35],2.82
same,glycan array binding signal (z-score),[36],2.98
same,glycan array binding signal (z-score),[37],-0.397
same,glycan array binding signal (z-score),[38],0.402
same,glycan array binding signal (z-score),[39],-0.108
same,glycan array binding signal (z-score),[40],3.97
